Experimental findings from PubChem BioAssay (EPA / NIEHS) are described below.

Where “and” joins values, the source holds several entries; their conditions need not be identical. Identical values can stand only once. Inconclusive results are not listed. Where a structure was tested more than once in an assay, its records may differ in their call. Calls of active or inactive are those of the source. Rule for the calls, unless noted: active = hit-call score of the fitted dose curve at least 0.9, where 1 is the maximum; inactive = score below 0.9.

Read-out in test [1]: Human Leukocyte Antigen - DR isotype (HLADR), HLA-DRA (gene 3122)
Description: BSK_3C_HLADR: BioMAP Diversity Plus: 3C Assay for Human Leukocyte Antigen - DR isotype (HLADR) Biomarker Activity (AID 2283019).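 For outcome: ELISA of cell-surface HLA-DR on HUVEC 24 h after dosing.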 The settings on record: primary human endothelial cells (HUVEC); actives raise or lower the signal. Put shortly:
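Primary human umbilical vein endothelial cells (3C system) were dosed with compound and cell-surface HLA-DR was quantified by ELISA at 24 h. Activity was fitted bidirectionally against DMSO as negative control and baseline.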

Read-out in test [2]: Vascular endothelial growth factor receptor 2 (Homo sapiens) (UniProt P35968)
Description: BSK_4H_VEGFRII: BioMAP Diversity Plus: 4H Assay for Vascular endothelial growth factor receptor 2 (VEGFR2) Biomarker Activity (AID 2283031). The settings on record: primary human endothelial cells (HUVEC); actives raise or lower the signal. In a few lines: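 Primary human umbilical vein endothelial cells in the BioMAP 4H system were dosed with test chemical, and 24 h later VEGFRII was measured by ELISA. Activity was fitted bidirectionally against DMSO as negative control and baseline.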

Read-out in test [3]: Interleukin-8 (IL8), CXCL8 (gene 3576)
Description: BSK_CASM3C_IL8: BioMAP Diversity Plus: CASM3C Assay for Interleukin-8 (IL8) Biomarker Activity (AID 2283042).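 Note: IL-8 protein level quantified by ELISA.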 The settings on record: primary human coronary artery smooth muscle cells; actives raise or lower the signal.

Read-out in test [4]: Monokine induced gamma interferon (MIG), CXCL9 (gene 4283)
Description: BSK_CASM3C_MIG: BioMAP Diversity Plus: CASM3C Assay for Monokine induced gamma interferon (MIG) Biomarker Activity (AID 2283048).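 Note: MIG protein level measured by ELISA.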 The settings on record: primary human coronary artery smooth muscle cells; actives raise or lower the signal.

Read-out in test [5]: Urokinase-type plasminogen activator receptor (uPAR), PLAUR (gene 5329)
Briefly: BSK_CASM3C_uPAR: BioMAP Diversity Plus: CASM3C Assay for Urokinase-type plasminogen activator receptor (uPAR) Biomarker Activity (AID 2283054).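 Note: cell-surface uPAR protein level quantified by ELISA.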 The settings on record: primary human coronary artery smooth muscle cells; actives raise or lower the signal.

Read-out in test [6]: Tissue Factor, F3 (gene 2152)
Description: BSK_LPS_TissueFactor: BioMAP Diversity Plus: LPS Assay for Tissue Factor Biomarker Activity (AID 2283084). The settings on record: primary human HUVEC with PBMC; actives raise or lower the signal. Put shortly:
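Human umbilical vein endothelial cells co-cultured with peripheral blood mononuclear cells were dosed and stimulated with LPS. Cell-surface CD142 was quantified by ELISA at 24 h. Activity was fitted bidirectionally against DMSO baseline.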

Read-out in test [7]: Vascular cell adhesion molecule 1 (VCAM1), VCAM1 (gene 7412)
Briefly: BSK_LPS_VCAM1: BioMAP Diversity Plus: LPS Assay for Vascular cell adhesion molecule 1 (VCAM1) Biomarker Activity (AID 2283086). The settings on record: primary human HUVEC with PBMC; actives raise or lower the signal. Put shortly:
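VCAM-1 quantified by ELISA in an LPS-activated co-culture of human endothelial cells and peripheral blood mononuclear cells, read 24 h post-treatment. Fitted in both directions versus DMSO; parallel SRB staining flags overt cytotoxicity.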

Read-out in another test: CD40, CD40 (gene 958)
Description: BSK_SAg_CD40: BioMAP Diversity Plus: SAg Assay for CD40 Biomarker Activity (AID 2283088). The settings on record: primary human HUVEC with PBMC; actives raise or lower the signal. Put shortly:
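Human umbilical vein endothelial cells co-cultured with PBMC; CD40 levels measured by ELISA with fluorescence read-out 24 h after chemical dosing. Gain or loss of signal fitted bidirectionally against DMSO baseline.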

Read-out in test [8]: Interleukin-8 (IL8), CXCL8 (gene 3576)
Briefly: BSK_SAg_IL8: BioMAP Diversity Plus: SAg Assay for Interleukin-8 (IL8) Biomarker Activity (AID 2283094). The settings on record: primary human HUVEC with PBMC; actives raise or lower the signal. In a few lines: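 ELISA readout of IL-8 from a superantigen-activated endothelial/PBMC primary human co-culture, taken 24 h post-dosing and fitted in both directions against DMSO; parallel SRB total-protein staining flags overt cytotoxicity.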

Test [9] is described as follows: BSK_SAg_SRB: Viability Assessment in the BioMAP Diversity Plus: SAg Assay (AID 2283096).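 Note: cells read one day after compound addition; hits may be either gain or loss of signal compared with DMSO.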 The settings on record: primary human HUVEC with PBMC. Put shortly:
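This overt-cytotoxicity endpoint quantifies protein in human endothelial/PBMC co-cultures at 24 h using SRB absorbance (560 nm) after trichloroacetic acid fixation. Values reflect signal change from the DMSO negative control, fitted bidirectionally.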

Test [10] is described as follows: BSK_BT_PBMCCytotoxicity: PBMC Cytotoxicity Assessment in the BioMAP Diversity Plus: BT Assay (AID 2284225).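 Note: PBMC viability measured by Alamar Blue dye reduction fluorescence.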 The settings on record: primary human B cells with PBMC. Put shortly:
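Viability by Alamar Blue reduction (6 h, ex/em 546/580 nm) after 90 h culture of SEB/TSST-1-activated PBMC (20 ng/mL each) given compound 1 h before activation. DMSO served as baseline for curve fitting.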

Read-out in test [11]: Secreted IgG (sIgG), gene 3500
Briefly: BSK_BT_sIgG: BioMAP Diversity Plus: BT Assay for Secreted IgG (sIgG) Biomarker Activity (AID 2284226). The settings on record: primary human B cells with PBMC. In a few lines:
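ELISA quantitation of secreted IgG from human B cells co-cultured with PBMC, sampled 24 h post-dosing. Values fitted relative to DMSO vehicle as baseline, positive fitting direction.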

Test [12] is described as follows: BSK_BT_Bcell_Proliferation: Viability Assessment in the BioMAP Diversity Plus: BT Assay for B cell Proliferation (AID 2284227). The settings on record: primary human B cells with PBMC. In a few lines: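 SRB-based protein staining (0.1% SRB after 10% TCA fixation, 560 nm) quantifies proliferation in human B cells co-cultured with PBMC, 72 h post-dosing, with signal gain scored relative to DMSO negative control.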

Read-out in test [13]: Interleukin 17A (IL17A), IL17A (gene 3605)
Description: BSK_BT_xIL17A: BioMAP Diversity Plus: BT Assay for Interleukin 17A (IL17A) Biomarker Activity (AID 2284229). The settings on record: primary human B cells with PBMC. In a few lines: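 B cells co-cultured with PBMC were exposed to test chemicals, and secreted IL-17A was quantified 24 h after dosing by Luminex xMAP bead immunoassay. Activity was fitted in the gain direction against DMSO as baseline.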

Read-out in test [14]: Collagen III, COL3A1 (gene 1281)
Briefly: BSK_MyoF_CollagenIII: BioMAP Diversity Plus: MyoF Assay for Collagen III Biomarker Activity (AID 2284239). The settings on record: primary human lung fibroblasts. Put shortly:
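Human lung fibroblasts were dosed with chemicals and, 24 hours later, collagen III was measured by ELISA. Activity was fitted in the positive direction against the DMSO negative-control baseline.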

Read-out in test [15]: Interleukin 2 (IL2), IL2 (gene 3558)
Briefly: BSK_BT_xIL2: BioMAP Diversity Plus: BT Assay for Interleukin 2 (IL2) Biomarker Activity (AID 2284245). The settings on record: primary human B cells with PBMC. In a few lines:
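Secreted IL-2 was read by Luminex xMAP from B cells co-cultured with PBMC (human primary) 24 h post-dosing; activity was analysed as gain of signal relative to DMSO vehicle.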

Read-out in test [16]: Collagen IV, COL4A1 (gene 1282)
Description: BSK_MyoF_CollagenIV: BioMAP Diversity Plus: MyoF Assay for Collagen IV Biomarker Activity (AID 2284247). The settings on record: primary human lung fibroblasts. In a few lines:
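Collagen IV quantified by ELISA in human lung fibroblast cultures 24 h after chemical treatment, with DMSO as baseline. Parallel SRB staining (0.1% SRB after TCA fixation, 560 nm) flags overt cytotoxicity.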

Read-out in test [17]: Plasminogen activator inhibitor-1 (PAI1), SERPINE1 (gene 5054)
Description: BSK_MyoF_PAI1: BioMAP Diversity Plus: MyoF Assay for Plasminogen activator inhibitor-1 (PAI1) Biomarker Activity (AID 2284256).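 Note: PAI-1 protein level measured by ELISA in fibroblast cultures; PAI-1 read 24 h after compound addition.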 The settings on record: primary human lung fibroblasts. In a few lines:
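ELISA read-out of PAI-1 from primary human lung fibroblast cultures 24 h after dosing; gain-of-signal fit versus DMSO control.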

Read-out in test [18]: Matrix Metallopeptidase 1 (MMP1), MMP1 (gene 4312)
Description: BSK_MyoF_MMP1: BioMAP Diversity Plus: MyoF Assay for Matrix Metallopeptidase 1 (MMP1) Biomarker Activity (AID 2284268). The settings on record: primary human lung fibroblasts. In a few lines: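 ELISA readout of MMP1 in primary human lung fibroblast cultures, 24 h post-dosing. Gain of signal versus DMSO vehicle control defines activity. Parallel SRB staining (0.1% after 10% TCA fixation, 560 nm) flags overt cytotoxicity.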

Test [19] concerns the target Estrogen receptor (Homo sapiens) (UniProt P03372). Description: ATG_ERa_TRANS: Attagene TRANS-FACTORIAL HepG2 Assay for human Estrogen Receptor alpha (ERa) (AID 2282970; active = hit-call score of the fitted dose curve at least 0.9, where 1 is the maximum). The settings on record: HepG2 Attagene TRANS ERa GAL4 reporter, mRNA. Put shortly: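 One of 30 multiplexed endpoints from a HepG2 TRANS system, this one reports ERa-Gal4-driven reporter mRNA. Transcripts were quantified 24 hours post-dosing by fluorescent RT-PCR and capillary electrophoresis, with activity scored as induction over DMSO.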

By AC50 is commonly meant the concentration at which the activity in the assay is half-maximal.

Estrogen receptor (Homo sapiens), sequence (P03372 whole entry, looked up, the tested form may be a part): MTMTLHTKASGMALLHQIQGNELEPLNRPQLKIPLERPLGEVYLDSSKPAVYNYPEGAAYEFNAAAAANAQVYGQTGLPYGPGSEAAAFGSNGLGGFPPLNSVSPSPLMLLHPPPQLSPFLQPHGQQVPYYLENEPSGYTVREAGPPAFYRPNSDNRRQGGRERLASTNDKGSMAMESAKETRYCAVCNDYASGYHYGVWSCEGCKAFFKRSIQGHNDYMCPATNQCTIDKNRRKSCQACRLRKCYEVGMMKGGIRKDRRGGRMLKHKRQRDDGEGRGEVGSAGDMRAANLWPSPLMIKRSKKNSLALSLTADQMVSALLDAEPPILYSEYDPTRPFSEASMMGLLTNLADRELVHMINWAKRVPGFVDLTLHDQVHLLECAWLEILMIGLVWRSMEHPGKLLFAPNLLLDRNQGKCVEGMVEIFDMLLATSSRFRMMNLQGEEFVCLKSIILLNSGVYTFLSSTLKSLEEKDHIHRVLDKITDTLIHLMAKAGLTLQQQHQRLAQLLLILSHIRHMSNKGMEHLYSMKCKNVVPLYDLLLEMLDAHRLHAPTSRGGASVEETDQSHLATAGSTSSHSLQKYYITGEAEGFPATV

Turning to `Cc1ccc(OP(=O)(Oc2ccc(C)cc2)Oc2ccc(C)cc2)cc1` (tested in a mixture with another compound), the AC50 in [1] was 20 µM (active); in test [5] it was 1.11 µM (active); with CD40, CD40 (gene 958) it was 20 µM (active); in test [8], 10.6 µM (active); in test [9], 20 µM (active); in [10] it was 5.41 µM (active). The AC50 in test [11] is 13.5 µM (active); in test [13], 14.1 µM (active); in [15], 20 µM (active); in test [18], 27.6 µM (active). Also, the result in test [2], in test [3], in [4], in test [6], in test [7] and in test [12] was inactive. In addition, the result in test [14], in test [16] and in test [17] was inactive.

As for `N#CCCCCC#N`, the outcome in test [1], in test [2], in test [3], in [4], in test [5] and in test [6] was inactive. Moreover, the outcome in test [7] was “inactive”; in the test with CD40, CD40 (gene 958), “inactive”; in test [8] it was “inactive”; in test [9], “inactive”.

As for `C[N+](C)(C)CC(=O)O`, in test [19], the result was inactive.

Turning to `CNC(=O)Oc1cc(C)c(SC)c(C)c1`, the AC50 in [19] was 8.61 µM (active); in [1], 24.6 µM (active); in test [5], 20 µM (active); in [7], 20 µM (active); in the test with CD40, CD40 (gene 958) it was 16.7 µM (active); in test [10], 15.6 µM (active). Moreover, the AC50 in test [11] was 10.6 µM (active); in test [12], 20.1 µM (active); in test [13], 11.5 µM (active). The outcome in test [2], in test [3], in [4], in test [6], in test [8] and in test [9] was inactive. The outcome in test [14], in [15], in test [16], in test [17] and in test [18] was inactive.

`CC1(C)[C@H](C(=O)O[C@H](C#N)c2cccc(Oc3ccccc3)c2)[C@@H]1C=C(Br)Br`: the outcome in test [1], in test [2], in [3], in test [4], in [5] and in [6] was inactive. Moreover, the outcome in [7] is “inactive”; in the test with CD40, CD40 (gene 958), “inactive”; in [8], “inactive”; in [9] it was “inactive”; in test [10], “inactive”; in test [12], “inactive”. Also, the outcome in test [13], in test [14], in [16], in [17] and in test [18] was inactive. The AC50 was 23.2 µM (active) and 29.8 µM (active) in test [11]; 20 µM (active) in test [12]; 20 µM (active) in [13]; 29.1 µM (active) and 20 µM (active) in test [15].
